# From publication PMC7862700, “An all-to-all approach to the identification of sequence-specific readers for epigenetic DNA modifications on cytosine”
# Experiments:
# Assay in all cases: DAPPL (digital affinity profiling via proximity ligation, sequencing); 10 mM Tris-HCl pH 7.5, 50 mM NaCl, 1 mM DTT, 4% glycerol, room temperature, 30 min; GST-TFs on glutathione beads, 16-mer random dsDNA library, 0.1% formaldehyde crosslink after washing; high values mean tight binding
# Conditions in all cases: protein: recombinant; tags: N-terminal GST; dsDNA, one strand shown
# [1] = target: T1, FEV (Homo sapiens, UniProt Q99581 1-238)
# T1 sequence: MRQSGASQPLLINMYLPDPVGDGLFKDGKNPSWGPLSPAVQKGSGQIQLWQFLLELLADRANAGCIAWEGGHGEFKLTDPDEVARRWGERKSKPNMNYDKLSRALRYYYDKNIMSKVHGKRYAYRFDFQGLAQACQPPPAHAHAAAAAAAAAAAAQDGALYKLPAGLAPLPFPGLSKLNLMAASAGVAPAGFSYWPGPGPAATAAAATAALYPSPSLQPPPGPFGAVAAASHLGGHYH
# Procedure, shortened: (§1)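 A tag-only sample was pooled with DNA-barcoded human transcription factors that had been expressed in yeast as GST fusions and captured on glutathione beads. The pools were incubated for 30 min at room temperature with 200 nmole of a random double-stranded 16-mer DNA library in Tris/NaCl/DTT/glycerol buffer, then washed, crosslinked with 0.1% formaldehyde, proximity-ligated (BsaI/T4 ligase, 1 h, 37 °C), PCR-amplified and sequenced on an Illumina NextSeq500. Binding signal is each hexamer's read frequency for a factor divided by its frequency for the tag-only sample.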
# [2] = target: ETV5 (Homo sapiens, UniProt P41161 1-510)
# Chain of ETV5 (P41161 whole entry): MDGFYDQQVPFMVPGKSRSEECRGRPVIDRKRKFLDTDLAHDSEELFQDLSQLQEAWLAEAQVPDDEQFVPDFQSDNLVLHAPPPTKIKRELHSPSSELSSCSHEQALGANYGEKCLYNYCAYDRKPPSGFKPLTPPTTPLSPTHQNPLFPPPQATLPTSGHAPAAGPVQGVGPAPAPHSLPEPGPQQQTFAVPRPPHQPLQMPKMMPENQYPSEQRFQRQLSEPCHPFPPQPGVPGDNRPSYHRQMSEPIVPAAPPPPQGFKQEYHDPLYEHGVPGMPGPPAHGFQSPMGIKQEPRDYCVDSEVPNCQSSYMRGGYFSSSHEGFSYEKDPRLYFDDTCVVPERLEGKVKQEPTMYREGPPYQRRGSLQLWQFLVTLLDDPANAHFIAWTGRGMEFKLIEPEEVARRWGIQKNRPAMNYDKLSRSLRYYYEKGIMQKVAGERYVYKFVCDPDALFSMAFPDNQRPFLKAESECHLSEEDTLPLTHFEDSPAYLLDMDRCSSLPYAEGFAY
# Procedure, shortened: as §1
# [3] = target: T2, SPIC (Homo sapiens, UniProt Q8N5J4 1-248)
# T2 sequence: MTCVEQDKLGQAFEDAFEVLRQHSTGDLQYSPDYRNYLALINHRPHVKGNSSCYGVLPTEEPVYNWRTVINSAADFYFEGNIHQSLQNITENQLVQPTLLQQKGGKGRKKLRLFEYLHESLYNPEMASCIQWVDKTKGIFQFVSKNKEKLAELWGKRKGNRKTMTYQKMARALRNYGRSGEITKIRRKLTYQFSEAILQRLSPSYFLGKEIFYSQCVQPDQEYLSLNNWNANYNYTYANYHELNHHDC
# Procedure, shortened: as §1
# [4] = target: ELF4 (Homo sapiens, UniProt Q99607 1-663)
# Chain of ELF4 (Q99607 whole entry): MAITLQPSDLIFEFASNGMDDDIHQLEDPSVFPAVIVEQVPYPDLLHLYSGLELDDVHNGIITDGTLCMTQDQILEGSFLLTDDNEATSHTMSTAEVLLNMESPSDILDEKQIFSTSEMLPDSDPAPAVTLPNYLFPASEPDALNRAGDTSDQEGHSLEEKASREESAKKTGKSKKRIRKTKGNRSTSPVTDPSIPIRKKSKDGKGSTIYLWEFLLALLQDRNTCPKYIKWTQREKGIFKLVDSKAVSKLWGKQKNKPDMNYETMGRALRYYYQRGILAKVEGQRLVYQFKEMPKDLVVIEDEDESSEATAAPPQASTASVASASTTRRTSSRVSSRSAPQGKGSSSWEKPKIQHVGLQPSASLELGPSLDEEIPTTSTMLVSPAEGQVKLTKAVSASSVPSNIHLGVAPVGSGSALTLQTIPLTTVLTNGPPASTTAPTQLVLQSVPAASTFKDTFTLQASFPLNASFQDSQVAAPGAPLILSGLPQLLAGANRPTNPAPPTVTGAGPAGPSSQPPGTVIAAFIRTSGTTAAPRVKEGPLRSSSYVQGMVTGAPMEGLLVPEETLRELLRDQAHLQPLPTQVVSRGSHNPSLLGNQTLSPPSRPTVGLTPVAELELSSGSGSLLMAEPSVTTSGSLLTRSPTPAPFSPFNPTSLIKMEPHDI
# Procedure, shortened: as §1
# [5] = target: T3, ELK4 (Homo sapiens, UniProt P28324-2 1-405)
# T3 sequence: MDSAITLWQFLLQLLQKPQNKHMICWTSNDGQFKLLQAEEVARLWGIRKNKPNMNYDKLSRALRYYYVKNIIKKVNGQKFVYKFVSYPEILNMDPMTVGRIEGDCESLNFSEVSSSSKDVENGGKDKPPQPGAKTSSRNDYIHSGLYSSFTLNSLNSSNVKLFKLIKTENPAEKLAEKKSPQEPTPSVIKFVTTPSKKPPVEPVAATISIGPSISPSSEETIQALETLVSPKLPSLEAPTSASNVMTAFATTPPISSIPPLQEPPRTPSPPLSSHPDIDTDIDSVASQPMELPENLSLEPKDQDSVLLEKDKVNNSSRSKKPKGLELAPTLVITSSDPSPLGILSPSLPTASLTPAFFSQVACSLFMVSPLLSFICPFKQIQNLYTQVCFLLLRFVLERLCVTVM
# Procedure, shortened: as §1
# [6] = target: T4, ETV2 (Homo sapiens, UniProt O00321 1-342)
# T4 sequence: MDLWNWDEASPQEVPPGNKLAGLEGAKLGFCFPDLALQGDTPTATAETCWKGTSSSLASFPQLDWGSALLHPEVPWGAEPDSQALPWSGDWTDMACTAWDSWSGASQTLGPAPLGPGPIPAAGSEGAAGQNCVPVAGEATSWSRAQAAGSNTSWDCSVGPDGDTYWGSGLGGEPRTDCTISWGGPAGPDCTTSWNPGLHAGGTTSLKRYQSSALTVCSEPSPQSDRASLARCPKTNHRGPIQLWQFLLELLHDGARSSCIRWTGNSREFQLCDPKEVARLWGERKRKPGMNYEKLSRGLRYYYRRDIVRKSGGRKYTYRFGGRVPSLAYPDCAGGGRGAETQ
# Procedure, shortened: as §1
# [7] = target: T5, ELF3 (Homo sapiens, UniProt P78545 1-371)
# T5 sequence: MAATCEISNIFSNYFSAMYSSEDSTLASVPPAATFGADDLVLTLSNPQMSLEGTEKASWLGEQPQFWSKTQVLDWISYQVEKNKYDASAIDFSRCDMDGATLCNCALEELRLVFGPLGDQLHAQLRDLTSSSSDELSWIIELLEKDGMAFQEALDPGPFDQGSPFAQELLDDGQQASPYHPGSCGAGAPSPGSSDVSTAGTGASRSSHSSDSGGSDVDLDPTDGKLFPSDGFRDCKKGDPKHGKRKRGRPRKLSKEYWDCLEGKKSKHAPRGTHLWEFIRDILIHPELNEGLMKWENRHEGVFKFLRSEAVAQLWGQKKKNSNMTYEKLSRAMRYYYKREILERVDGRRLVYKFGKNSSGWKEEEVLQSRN
# Procedure, shortened: as §1
# [8] = target: CRX (Homo sapiens, UniProt O43186 1-299)
# Chain of CRX (O43186 whole entry): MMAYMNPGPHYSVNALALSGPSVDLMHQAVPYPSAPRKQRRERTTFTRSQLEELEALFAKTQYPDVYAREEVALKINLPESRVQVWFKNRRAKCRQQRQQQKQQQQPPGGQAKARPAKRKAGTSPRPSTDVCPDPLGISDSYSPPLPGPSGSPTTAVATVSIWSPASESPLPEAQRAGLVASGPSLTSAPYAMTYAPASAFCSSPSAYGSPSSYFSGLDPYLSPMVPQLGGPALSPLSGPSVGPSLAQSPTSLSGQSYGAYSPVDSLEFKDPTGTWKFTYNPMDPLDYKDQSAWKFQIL
# Procedure, shortened: as §1
# [9] = target: ETV1 (Homo sapiens, UniProt P50549 1-477)
# Chain of ETV1 (P50549 whole entry): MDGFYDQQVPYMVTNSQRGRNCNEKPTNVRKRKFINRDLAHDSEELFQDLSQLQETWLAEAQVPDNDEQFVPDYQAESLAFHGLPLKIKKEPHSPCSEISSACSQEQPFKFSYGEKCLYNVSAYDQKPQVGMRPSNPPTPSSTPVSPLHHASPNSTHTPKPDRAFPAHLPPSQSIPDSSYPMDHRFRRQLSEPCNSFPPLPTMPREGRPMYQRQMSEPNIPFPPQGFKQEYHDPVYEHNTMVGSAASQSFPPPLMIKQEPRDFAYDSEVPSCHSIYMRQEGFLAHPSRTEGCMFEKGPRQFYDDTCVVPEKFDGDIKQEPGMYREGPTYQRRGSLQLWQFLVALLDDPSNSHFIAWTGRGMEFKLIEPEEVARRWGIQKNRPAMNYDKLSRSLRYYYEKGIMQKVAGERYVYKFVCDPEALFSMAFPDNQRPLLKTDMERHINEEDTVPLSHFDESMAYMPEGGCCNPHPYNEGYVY
# Procedure, shortened: as §1
# [10] = target: T6, ERF (Homo sapiens, UniProt P50548 1-548)
# T6 sequence: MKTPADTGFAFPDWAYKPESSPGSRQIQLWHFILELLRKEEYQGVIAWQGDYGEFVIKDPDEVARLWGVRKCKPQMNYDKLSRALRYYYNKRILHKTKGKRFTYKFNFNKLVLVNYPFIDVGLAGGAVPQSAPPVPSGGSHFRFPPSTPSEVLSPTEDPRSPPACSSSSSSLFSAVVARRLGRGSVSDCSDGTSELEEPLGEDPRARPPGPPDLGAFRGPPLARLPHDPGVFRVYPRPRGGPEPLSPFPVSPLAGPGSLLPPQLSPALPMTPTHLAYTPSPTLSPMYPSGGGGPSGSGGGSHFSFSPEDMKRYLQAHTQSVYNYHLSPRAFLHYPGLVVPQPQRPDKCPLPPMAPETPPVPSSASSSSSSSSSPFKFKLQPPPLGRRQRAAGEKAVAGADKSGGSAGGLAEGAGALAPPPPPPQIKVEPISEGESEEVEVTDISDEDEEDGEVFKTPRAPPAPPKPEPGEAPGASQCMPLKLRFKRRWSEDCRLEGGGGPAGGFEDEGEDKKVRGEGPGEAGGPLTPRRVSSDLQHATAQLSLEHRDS
# Procedure, shortened: as §1
# [11] = target: T7, ETV3L (Homo sapiens, UniProt Q6ZN32 1-361)
# T7 sequence: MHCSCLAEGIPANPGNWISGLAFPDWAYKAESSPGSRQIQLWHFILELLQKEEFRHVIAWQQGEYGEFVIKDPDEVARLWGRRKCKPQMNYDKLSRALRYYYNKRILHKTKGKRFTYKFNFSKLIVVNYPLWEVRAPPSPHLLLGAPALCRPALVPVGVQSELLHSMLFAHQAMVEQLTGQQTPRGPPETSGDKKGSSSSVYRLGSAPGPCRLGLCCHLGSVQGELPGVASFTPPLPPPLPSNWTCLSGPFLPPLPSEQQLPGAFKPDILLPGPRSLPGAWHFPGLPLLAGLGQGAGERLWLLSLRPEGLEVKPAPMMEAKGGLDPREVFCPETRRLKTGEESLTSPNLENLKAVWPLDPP
# Procedure, shortened: as §1
# [12] = target: T8, ETS2 (Homo sapiens, UniProt P15036 1-469)
# T8 sequence: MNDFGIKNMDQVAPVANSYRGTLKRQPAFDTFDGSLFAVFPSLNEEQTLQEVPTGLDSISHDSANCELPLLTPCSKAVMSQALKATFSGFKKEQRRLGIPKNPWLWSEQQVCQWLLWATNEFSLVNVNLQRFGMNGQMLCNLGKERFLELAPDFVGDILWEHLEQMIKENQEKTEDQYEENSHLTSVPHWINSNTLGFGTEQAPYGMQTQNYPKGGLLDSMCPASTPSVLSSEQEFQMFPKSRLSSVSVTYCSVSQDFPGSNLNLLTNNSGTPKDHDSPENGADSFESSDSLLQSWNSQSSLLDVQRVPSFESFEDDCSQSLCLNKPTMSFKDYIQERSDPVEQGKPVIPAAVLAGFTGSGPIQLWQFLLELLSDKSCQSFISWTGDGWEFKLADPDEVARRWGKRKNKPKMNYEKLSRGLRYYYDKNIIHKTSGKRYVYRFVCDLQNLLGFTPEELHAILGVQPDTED
# Procedure, shortened: as §1
# [13] = target: T9, SPDEF (Homo sapiens, UniProt O95238 1-335)
# T9 sequence: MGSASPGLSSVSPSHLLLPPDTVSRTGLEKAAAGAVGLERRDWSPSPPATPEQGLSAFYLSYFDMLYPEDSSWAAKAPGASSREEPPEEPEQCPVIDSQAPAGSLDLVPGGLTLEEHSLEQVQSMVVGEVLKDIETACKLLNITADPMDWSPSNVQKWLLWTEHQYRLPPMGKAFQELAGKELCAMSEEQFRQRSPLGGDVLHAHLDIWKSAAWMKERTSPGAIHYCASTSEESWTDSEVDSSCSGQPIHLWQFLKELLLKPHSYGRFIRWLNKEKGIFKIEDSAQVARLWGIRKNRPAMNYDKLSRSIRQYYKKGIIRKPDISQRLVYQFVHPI
# Procedure, shortened: as §1
# [14] = target: T10, ETV7 (Homo sapiens, UniProt Q9Y603 1-341)
# T10 sequence: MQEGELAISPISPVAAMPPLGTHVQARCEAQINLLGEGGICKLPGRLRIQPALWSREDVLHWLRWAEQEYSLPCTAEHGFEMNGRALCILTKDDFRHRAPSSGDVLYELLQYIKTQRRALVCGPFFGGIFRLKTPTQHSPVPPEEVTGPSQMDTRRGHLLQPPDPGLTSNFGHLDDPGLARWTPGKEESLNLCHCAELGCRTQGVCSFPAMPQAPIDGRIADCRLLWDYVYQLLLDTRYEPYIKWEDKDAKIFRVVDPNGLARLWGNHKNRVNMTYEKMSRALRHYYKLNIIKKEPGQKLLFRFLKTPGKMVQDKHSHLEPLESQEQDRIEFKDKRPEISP
# Procedure, shortened: as §1
# [15] = target: T11, ELF5 (Homo sapiens, UniProt Q9UKW6-2 1-255)
# T11 sequence: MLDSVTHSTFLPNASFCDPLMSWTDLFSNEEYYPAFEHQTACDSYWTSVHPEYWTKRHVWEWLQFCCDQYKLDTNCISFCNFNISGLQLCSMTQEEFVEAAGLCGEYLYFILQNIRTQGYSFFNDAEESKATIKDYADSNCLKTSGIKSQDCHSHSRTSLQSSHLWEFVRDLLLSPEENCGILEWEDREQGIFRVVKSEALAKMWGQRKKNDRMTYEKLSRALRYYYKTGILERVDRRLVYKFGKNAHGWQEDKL
# Procedure, shortened: as §1
# [16] = target: T12, ETV3 (Homo sapiens, UniProt P41162-2 1-143)
# T12 sequence: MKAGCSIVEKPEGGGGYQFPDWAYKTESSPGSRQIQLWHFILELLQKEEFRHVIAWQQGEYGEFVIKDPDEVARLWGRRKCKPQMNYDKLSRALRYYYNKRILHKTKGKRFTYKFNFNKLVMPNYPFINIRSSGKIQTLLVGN
# Procedure, shortened: as §1
# [17] = target: ETV6 (Homo sapiens, UniProt P41212 1-452)
# Chain of ETV6 (P41212 whole entry): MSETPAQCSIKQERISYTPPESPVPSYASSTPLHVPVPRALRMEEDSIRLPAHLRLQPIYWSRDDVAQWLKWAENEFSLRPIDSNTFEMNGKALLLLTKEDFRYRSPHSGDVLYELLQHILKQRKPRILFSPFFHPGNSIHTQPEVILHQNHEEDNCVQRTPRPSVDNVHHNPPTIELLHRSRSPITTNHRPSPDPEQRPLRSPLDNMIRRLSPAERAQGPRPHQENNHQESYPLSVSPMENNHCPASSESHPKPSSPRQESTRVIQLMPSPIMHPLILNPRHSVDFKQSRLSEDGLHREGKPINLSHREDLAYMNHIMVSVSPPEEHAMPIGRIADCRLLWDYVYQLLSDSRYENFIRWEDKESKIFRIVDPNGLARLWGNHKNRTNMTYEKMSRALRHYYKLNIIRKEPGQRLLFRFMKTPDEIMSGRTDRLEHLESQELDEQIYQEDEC
# Procedure, shortened: as §1
Sequence,binding signal [1],binding signal [2],binding signal [3],binding signal [4],binding signal [5],binding signal [6],binding signal [7],binding signal [8],binding signal [9],binding signal [10],binding signal [11],binding signal [12],binding signal [13],binding signal [14],binding signal [15],binding signal [16],binding signal [17]
TTGCAG,"1.08 fold enrichment (6-mer frequency, TF over GST control)","1.13 fold enrichment (6-mer frequency, TF over GST control)","1.05 fold enrichment (6-mer frequency, TF over GST control)","1.09 fold enrichment (6-mer frequency, TF over GST control)","1.29 fold enrichment (6-mer frequency, TF over GST control)","1.17 fold enrichment (6-mer frequency, TF over GST control)","1.13 fold enrichment (6-mer frequency, TF over GST control)","1.1 fold enrichment (6-mer frequency, TF over GST control)","1.07 fold enrichment (6-mer frequency, TF over GST control)","1.24 fold enrichment (6-mer frequency, TF over GST control)","1.11 fold enrichment (6-mer frequency, TF over GST control)","1.19 fold enrichment (6-mer frequency, TF over GST control)","1.14 fold enrichment (6-mer frequency, TF over GST control)","1.13 fold enrichment (6-mer frequency, TF over GST control)","1.08 fold enrichment (6-mer frequency, TF over GST control)","1.1 fold enrichment (6-mer frequency, TF over GST control)","1.12 fold enrichment (6-mer frequency, TF over GST control)"
CCTACC,"1.29 fold enrichment (6-mer frequency, TF over GST control)","1.35 fold enrichment (6-mer frequency, TF over GST control)","1.36 fold enrichment (6-mer frequency, TF over GST control)","1.4 fold enrichment (6-mer frequency, TF over GST control)","1.22 fold enrichment (6-mer frequency, TF over GST control)","1.38 fold enrichment (6-mer frequency, TF over GST control)","1.1 fold enrichment (6-mer frequency, TF over GST control)","1.07 fold enrichment (6-mer frequency, TF over GST control)","1.47 fold enrichment (6-mer frequency, TF over GST control)","1.37 fold enrichment (6-mer frequency, TF over GST control)","1.37 fold enrichment (6-mer frequency, TF over GST control)","1.36 fold enrichment (6-mer frequency, TF over GST control)","1.35 fold enrichment (6-mer frequency, TF over GST control)","1.21 fold enrichment (6-mer frequency, TF over GST control)","1.44 fold enrichment (6-mer frequency, TF over GST control)","1.35 fold enrichment (6-mer frequency, TF over GST control)","1.32 fold enrichment (6-mer frequency, TF over GST control)"
